Measured values from the supplement of paper PMC10849652.
About 7,900 targets were measured; listed, in parts, are those with a hit and a random draw of the rest. About 0.6% of all pairs of compound and target were hits.

These targets were tested with C1CCN(C1)C(=O)NC2=CC=CC(=C2)NC3=NC=C(C(=N3)NCCC4=CN=CN4)Br (assay: log2 fold change, soluble protein after heating vs DMSO (PISA); higher = thermal stabilisation; K562 cells, 10 uM, 30 min; active = over 0.2 and 3.5 SD of the protein, either way, in both replicates (recomputed)).
Summary of the method: (§1)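 Soluble protein was quantified by TMTpro 16plex LC-MS/MS after channel sums were equalised. It was obtained as the supernatant after 21,000xg for 90 min from pooled aliquots of K562 cells (2×10^6 cells/mL, 10 μM compound, 30 min) heated for 3 min across 48°C-58°C and extracted in PBS with 0.5% NP-40 at 4°C. Thermal stability values are relative to control samples and come from duplicates. They are given as log2 fold changes.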

Chain of UniProt P0C0S5 (P0C0S5 whole entry, looked up): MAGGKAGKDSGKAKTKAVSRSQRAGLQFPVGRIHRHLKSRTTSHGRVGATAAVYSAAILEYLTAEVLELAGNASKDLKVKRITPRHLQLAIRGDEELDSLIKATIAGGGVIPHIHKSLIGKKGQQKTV
Chain of UniProt P29084 (P29084 whole entry, looked up): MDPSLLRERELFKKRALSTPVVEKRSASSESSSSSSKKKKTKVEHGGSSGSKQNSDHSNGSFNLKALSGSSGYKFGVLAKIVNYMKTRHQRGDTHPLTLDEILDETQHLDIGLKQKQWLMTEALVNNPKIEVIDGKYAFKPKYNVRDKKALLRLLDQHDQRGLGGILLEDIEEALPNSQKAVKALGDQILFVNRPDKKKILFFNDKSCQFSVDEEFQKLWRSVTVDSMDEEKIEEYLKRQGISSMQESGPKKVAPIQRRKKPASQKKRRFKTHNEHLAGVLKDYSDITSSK
Chain of UniProt Q00403 (Q00403 whole entry, looked up): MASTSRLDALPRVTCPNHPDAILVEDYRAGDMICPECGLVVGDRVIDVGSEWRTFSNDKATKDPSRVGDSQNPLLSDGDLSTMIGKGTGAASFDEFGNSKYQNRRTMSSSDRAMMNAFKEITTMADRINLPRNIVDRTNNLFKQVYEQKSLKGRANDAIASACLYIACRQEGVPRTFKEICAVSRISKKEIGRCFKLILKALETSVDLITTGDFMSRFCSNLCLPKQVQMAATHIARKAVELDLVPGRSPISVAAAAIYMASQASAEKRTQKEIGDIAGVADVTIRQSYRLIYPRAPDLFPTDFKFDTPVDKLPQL
Chain of UniProt P55084 (P55084 whole entry, looked up): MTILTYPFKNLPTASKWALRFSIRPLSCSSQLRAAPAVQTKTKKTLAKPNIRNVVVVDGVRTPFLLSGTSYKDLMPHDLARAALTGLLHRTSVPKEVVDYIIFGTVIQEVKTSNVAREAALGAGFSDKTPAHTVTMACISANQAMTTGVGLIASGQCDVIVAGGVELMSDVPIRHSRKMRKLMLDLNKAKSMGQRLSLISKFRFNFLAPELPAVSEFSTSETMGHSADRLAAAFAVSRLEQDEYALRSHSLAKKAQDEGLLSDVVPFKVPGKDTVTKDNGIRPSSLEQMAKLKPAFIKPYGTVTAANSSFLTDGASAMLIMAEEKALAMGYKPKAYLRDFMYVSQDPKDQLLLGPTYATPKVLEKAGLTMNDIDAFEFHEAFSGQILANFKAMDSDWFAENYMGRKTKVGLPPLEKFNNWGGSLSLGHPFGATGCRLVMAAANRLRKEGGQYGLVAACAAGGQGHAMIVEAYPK
Chain of UniProt Q9BUP3 (Q9BUP3 whole entry, looked up): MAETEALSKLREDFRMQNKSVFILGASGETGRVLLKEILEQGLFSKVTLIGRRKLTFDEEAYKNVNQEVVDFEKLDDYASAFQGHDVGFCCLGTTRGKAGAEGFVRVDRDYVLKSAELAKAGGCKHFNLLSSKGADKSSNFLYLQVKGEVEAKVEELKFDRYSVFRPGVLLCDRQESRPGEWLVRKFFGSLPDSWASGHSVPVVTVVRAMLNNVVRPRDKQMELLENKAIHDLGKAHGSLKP
Chain of UniProt P16278 (P16278 whole entry, looked up): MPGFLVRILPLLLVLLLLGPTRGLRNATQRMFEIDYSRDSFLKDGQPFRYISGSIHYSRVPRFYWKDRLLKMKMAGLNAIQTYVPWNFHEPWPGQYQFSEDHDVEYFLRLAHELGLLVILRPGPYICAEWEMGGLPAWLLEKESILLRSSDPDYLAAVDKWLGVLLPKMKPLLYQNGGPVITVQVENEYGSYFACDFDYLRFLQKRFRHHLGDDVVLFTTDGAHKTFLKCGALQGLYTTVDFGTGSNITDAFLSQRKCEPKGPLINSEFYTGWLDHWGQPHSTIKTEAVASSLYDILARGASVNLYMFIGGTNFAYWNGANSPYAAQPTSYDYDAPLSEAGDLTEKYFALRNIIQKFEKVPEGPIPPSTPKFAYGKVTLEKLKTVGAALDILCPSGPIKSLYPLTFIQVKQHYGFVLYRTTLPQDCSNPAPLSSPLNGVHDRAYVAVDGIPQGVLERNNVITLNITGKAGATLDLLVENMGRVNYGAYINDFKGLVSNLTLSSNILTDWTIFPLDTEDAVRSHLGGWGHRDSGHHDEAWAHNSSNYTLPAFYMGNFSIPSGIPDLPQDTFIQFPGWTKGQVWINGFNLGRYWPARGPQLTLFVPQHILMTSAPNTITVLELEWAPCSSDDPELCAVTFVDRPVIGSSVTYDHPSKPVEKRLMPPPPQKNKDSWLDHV
Chain of UniProt Q14527 (Q14527 whole entry, looked up): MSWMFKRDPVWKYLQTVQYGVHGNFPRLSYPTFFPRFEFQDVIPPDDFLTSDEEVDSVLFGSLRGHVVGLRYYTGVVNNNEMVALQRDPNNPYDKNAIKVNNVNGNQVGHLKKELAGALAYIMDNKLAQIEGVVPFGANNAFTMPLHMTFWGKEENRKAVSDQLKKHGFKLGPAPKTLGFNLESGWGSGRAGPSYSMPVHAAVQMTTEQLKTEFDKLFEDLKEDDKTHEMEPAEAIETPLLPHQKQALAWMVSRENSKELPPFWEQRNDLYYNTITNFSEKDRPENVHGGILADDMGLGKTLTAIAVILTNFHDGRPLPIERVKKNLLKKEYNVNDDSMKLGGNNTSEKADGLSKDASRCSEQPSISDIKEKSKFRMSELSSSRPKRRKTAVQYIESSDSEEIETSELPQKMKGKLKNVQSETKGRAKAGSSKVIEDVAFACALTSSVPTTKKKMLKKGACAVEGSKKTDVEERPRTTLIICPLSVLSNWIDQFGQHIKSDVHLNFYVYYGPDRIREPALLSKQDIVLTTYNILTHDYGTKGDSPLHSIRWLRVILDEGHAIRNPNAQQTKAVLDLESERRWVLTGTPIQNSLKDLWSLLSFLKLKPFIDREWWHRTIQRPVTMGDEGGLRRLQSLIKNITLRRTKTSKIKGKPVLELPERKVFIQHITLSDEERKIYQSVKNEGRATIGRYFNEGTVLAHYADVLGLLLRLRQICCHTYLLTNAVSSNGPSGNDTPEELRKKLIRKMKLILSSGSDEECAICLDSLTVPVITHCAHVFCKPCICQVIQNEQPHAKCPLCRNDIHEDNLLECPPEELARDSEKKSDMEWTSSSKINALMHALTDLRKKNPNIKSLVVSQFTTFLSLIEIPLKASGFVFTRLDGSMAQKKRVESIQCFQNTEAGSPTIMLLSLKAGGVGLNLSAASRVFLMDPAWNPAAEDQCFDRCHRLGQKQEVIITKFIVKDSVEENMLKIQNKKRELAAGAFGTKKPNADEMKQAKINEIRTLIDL
Chain of UniProt O15347 (O15347 whole entry, looked up): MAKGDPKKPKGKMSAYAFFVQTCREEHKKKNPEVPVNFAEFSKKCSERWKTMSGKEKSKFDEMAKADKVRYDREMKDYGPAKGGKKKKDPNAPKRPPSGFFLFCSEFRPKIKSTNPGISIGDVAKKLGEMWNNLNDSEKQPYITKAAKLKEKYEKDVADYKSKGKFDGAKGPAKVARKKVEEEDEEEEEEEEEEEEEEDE
Chain of UniProt P52597 (P52597 whole entry, looked up): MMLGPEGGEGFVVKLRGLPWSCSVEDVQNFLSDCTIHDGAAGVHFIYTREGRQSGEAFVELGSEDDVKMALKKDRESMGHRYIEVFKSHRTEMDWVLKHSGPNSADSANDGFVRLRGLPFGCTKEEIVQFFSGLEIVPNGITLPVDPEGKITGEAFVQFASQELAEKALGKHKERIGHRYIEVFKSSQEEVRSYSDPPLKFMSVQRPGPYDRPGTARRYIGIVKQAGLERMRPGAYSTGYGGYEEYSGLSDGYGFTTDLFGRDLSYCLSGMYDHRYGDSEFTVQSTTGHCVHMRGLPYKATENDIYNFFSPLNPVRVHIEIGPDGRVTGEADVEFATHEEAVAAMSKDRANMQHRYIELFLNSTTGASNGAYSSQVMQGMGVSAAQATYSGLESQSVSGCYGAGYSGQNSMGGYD
Chain of UniProt P0CL80 (P0CL80 whole entry, looked up): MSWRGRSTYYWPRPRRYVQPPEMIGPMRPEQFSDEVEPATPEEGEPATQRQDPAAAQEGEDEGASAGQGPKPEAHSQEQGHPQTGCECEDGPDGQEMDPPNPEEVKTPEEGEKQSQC
Chain of UniProt Q49A26 (Q49A26 whole entry, looked up): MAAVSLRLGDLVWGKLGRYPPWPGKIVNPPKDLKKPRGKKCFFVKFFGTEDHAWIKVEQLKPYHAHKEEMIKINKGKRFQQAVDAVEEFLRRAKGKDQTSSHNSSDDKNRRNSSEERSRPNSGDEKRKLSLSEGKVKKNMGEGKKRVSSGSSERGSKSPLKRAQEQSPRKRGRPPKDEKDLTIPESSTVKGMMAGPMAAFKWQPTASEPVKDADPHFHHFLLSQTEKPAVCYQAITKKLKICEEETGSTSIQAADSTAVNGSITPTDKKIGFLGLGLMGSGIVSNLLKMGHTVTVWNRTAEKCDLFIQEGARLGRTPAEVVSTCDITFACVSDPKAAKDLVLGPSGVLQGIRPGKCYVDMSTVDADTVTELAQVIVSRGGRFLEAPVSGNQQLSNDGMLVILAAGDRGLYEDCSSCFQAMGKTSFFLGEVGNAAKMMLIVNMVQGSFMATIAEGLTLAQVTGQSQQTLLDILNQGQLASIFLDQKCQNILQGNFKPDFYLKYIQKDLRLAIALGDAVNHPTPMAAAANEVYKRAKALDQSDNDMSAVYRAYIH
Chain of UniProt P63218 (P63218 whole entry, looked up): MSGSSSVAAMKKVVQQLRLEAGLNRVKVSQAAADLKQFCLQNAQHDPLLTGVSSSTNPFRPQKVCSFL
Chain of UniProt P02008 (P02008 whole entry, looked up): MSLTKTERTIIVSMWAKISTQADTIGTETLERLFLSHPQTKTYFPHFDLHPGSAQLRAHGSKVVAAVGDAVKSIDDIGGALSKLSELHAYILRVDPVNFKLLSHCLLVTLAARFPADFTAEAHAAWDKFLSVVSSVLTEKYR

log2 fold change, inactive:
HMGB3 (UniProt O15347) -0.025
HNRNPUL1 (UniProt Q9BUJ2) 0.029
FANCD2 isoform 1 (UniProt Q9BXW9) -0.008
HOOK3 (UniProt Q86VS8) -0.005
HECTD1 (UniProt Q9ULT8) -0.076
HDGFL2 (UniProt Q7Z4V5) 0.033
GTF2E1 (UniProt P29083) -0.076
IFI30 (UniProt P13284) -0.004
GSK3B isoform 2 (UniProt P49841) 0.042
GIGYF2 (UniProt Q6Y7W6) -0.039
GPAT4 (UniProt Q86UL3) -0.087
HTATIP2 isoform 3 (UniProt Q9BUP3) -0.039
H2AZ1 (UniProt P0C0S5) 0.07
IFRD2 isoform 2 (UniProt Q12894) 0.302
GEMIN5 (UniProt Q8TEQ6) 0.015
HIC2 (UniProt Q96JB3) -0.023
GTF2B (UniProt Q00403) -0.065
IDH3A (UniProt P50213) -0.009
HNRNPF (UniProt P52597) -0.044
GAGE12F (UniProt P0CL80) -0.088
GDE1 (UniProt Q9NZC3) 0.003
GLB1 (UniProt P16278) 0.017
FASTKD1 (UniProt Q53R41) -0.108
GALNT4 (UniProt Q8N4A0) 0.006
HHEX (UniProt Q03014) -0.004
HPCAL1 (UniProt P37235) 0.013
GNG5 (UniProt P63218) -0.037
GLYR1 (UniProt Q49A26) 0.119
HLTF (UniProt Q14527) -0.016
GTF2E2 (UniProt P29084) -0.03
HADHB (UniProt P55084) -0.206
HBZ (UniProt P02008) -0.034
FBXO42 (UniProt Q6P3S6) -0.05
GALNT11 (UniProt Q8NCW6) -0.025
GNB2 (UniProt P62879) -0.057

What follows are targets tested with C1CN(CCC1(CC2=CC=C(C=C2)Cl)N)C3=NC=NC4=C3C=CN4 in the same assay as above.
Summary of the method: as §1

log2 fold change, inactive:
HMGB3 (UniProt O15347) 0.023
HNRNPUL1 (UniProt Q9BUJ2) -0.048
FANCD2 isoform 1 (UniProt Q9BXW9) 0.02
HOOK3 (UniProt Q86VS8) -0.024
HECTD1 (UniProt Q9ULT8) -0.204
HDGFL2 (UniProt Q7Z4V5) 0.057
GTF2E1 (UniProt P29083) 0.017
IFI30 (UniProt P13284) 0.026
GSK3B isoform 2 (UniProt P49841) 0.159
GIGYF2 (UniProt Q6Y7W6) -0.025
GPAT4 (UniProt Q86UL3) 0.07
HTATIP2 isoform 3 (UniProt Q9BUP3) 0.005
H2AZ1 (UniProt P0C0S5) 0.037
IFRD2 isoform 2 (UniProt Q12894) 0.04
GEMIN5 (UniProt Q8TEQ6) 0.017
HIC2 (UniProt Q96JB3) -0.09
GTF2B (UniProt Q00403) -0.046
IDH3A (UniProt P50213) 0.028
HNRNPF (UniProt P52597) -0.044
GAGE12F (UniProt P0CL80) 0.052
GDE1 (UniProt Q9NZC3) 0.13
GLB1 (UniProt P16278) -0.009
FASTKD1 (UniProt Q53R41) -0.014
GALNT4 (UniProt Q8N4A0) 0.005
HHEX (UniProt Q03014) 0.022
HPCAL1 (UniProt P37235) -0.034
GNG5 (UniProt P63218) -0.044
GLYR1 (UniProt Q49A26) -0.03
HLTF (UniProt Q14527) -0.011
GTF2E2 (UniProt P29084) -0.13
HADHB (UniProt P55084) 0.158
HBZ (UniProt P02008) 0.043
FBXO42 (UniProt Q6P3S6) -0.024
GALNT11 (UniProt Q8NCW6) 0.014
GNB2 (UniProt P62879) -0.002
